The whole screen tested about 63,000 compounds, of which about 1,100 (1.7%) were called active. Cut-off read from the data, not from the text of the source: active = cytotoxicity above about 50%; inactive = the rest. Only a selection was taken, and actives are over-represented in it overall. Results with a measured potency or affinity are listed apart.

The nature of this assay: HPDE-C7 pancreatic duct cell viability loss – fluorescence, HTS (AID 430).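 Note: cells exposed to compound for 48 hours before viability readout; 0% = vehicle and 100% = reference cytotoxic drug.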 The conditions noted are these: HPDE-C7 pancreatic duct cells viability, at 10 µM, hits give high values.
As to `CCc1cccc(NC(=O)C2CCCN(S(=O)(=O)c3c(C)[nH]c(=O)[nH]c3=O)C2)c1` (stereo not drawn), the cytotoxicity is -1.3% (inactive).
The value for `Cc1nn(Cc2ccc(Cl)cc2)c(C)c1NC(=O)c1cc(-c2ccc3c(c2)OCO3)on1` was 35.4% (inactive); that for `O=C(Nc1ccccc1)c1ccc(S(=O)(=O)NCc2ccco2)cc1` was -0.2% (inactive); that for `O=C(c1ccco1)c1nnn(Cc2ccccc2)c1-c1ccccc1` was -7.7% (inactive).
Consider `Cc1ccc2c(c1)nnn2C1CCN(CC(=O)Nc2ccccc2N2CCOCC2)CC1`, for which the cytotoxicity is 11% (inactive).
As for `Cc1cnc(NC(=O)CCCSc2nc3ccccc3s2)s1`, the cytotoxicity is -1.8% (inactive).
Take `O=C1c2ccncc2C(=O)N1C1CCCCC1`: the cytotoxicity was -7.2% (inactive).
As for `Cc1cc(C)c2c(c1)-c1c(ssc1=S)C(C)(C)N2C(=O)CSc1nncn1C`, the figure is 56.7% (active); as for `O=C1C(=O)N(Cc2ccco2)C(c2cccc(Cl)c2)/C1=C(\O)c1ccc2c(c1)OCCO2` (stereo not drawn), 3.5% (inactive).
Consider `COc1cc(NS(=O)(=O)c2ccc(OC)c(C)c2C)c(OC)cc1Cl`, for which the cytotoxicity was 60.7% (active).
With `Nc1c(C(=O)NCCN2CCOCC2)c2nc3ccccc3nc2n1-c1ccc2c(c1)OCO2`, the cytotoxicity was 1% (inactive).
As to `CCOc1ccc(C2C(C(=O)c3ccco3)=C(O)C(=O)N2Cc2cccnc2)cc1OC` (stereo not drawn), the cytotoxicity is 7.1% (inactive).
On to `COc1ccc(-c2nc(C(N)=O)c3[nH]c(=O)n(-c4ccccc4OC)c3n2)c(OC)c1`, for which the cytotoxicity is -6.2% (inactive).
Consider `O=C(Nc1ccc2c(c1)OCO2)C(c1ccc(Cl)cc1)N1CCC2(CC1)OCCO2` (stereo not drawn), for which the cytotoxicity is 4.2% (inactive).
The value for `CCN1CCCC1CN(Cc1cc2cc(C)cc(C)c2[nH]c1=O)C(=O)Nc1ccccc1OC` (stereo not drawn) was 15.1% (inactive).
For the molecule `O=C(Cc1cn2ccsc2n1)Nc1nc2c(s1)CN(Cc1ccccc1)CC2`, the cytotoxicity was -4.7% (inactive).
Take `O=C(Oc1cc(=O)oc2ccccc12)c1ccco1`: the cytotoxicity is 14.1% (inactive).
On to `O=C(Nc1ccc(N2CCOCC2)c(Cl)c1)c1cccc(F)c1`, for which the cytotoxicity is 16.4% (inactive).
`CCCN(CC1CC1)C(=O)Nc1ccccc1C`: the cytotoxicity is -9.7% (inactive).
In the case of `Cc1ccc(NC(=O)CSC2=C(C#N)C(c3ccco3)C3=C(CCCC3=O)N2)cc1` (stereo not drawn), the cytotoxicity is 3.5% (inactive).
For `Cc1cc(C)c2[nH]c(=O)c(CN(Cc3ccco3)C(=O)C3CCCO3)cc2c1` (stereo not drawn), the cytotoxicity is -9.6% (inactive).
For `Cc1ccc(C)c(Cn2c(=O)n(CCC(=O)NCc3ccco3)c(=O)c3ccccc32)c1`, the cytotoxicity was -14.5% (inactive).
As to `CC1Cc2ccccc2N1C(=O)Cn1nnc(-c2ccccc2NC(=O)C2CCC2)n1` (stereo not drawn), the cytotoxicity is -11.1% (inactive).
As for `Cc1ccc(S(=O)(=O)CCC(=O)OCC(=O)Nc2cc(C)on2)cc1`, the figure is -14.2% (inactive).
As to `Cc1cc(C)c(C#N)c(SCS(=O)c2ccc(C(C)(C)C)cc2)n1` (stereo not drawn), the cytotoxicity was -4.8% (inactive).
As to `COc1ccc(NC(C)=O)cc1NC(=O)CN1CCN(CC(=O)Nc2ccc(Cl)cc2)CC1`, the cytotoxicity is -12.5% (inactive).
With `COc1ccc(C(=O)c2sc(NC(C)C)nc2N)cc1OC`, the cytotoxicity is -6.1% (inactive).
Regarding `CCOC(=O)C(C)Oc1cccc2c(=O)n(CC(=O)N3CCc4ccccc43)ccc12` (stereo not drawn), the cytotoxicity was -7.3% (inactive).
As to `Cn1nnnc1Sc1ncnc2scc(-c3ccccc3)c12`, the cytotoxicity was 2.6% (inactive).
As for `O=C(c1ccco1)N1CCN(C(=O)N2c3ccccc3Sc3ccccc32)CC1`, the cytotoxicity was 73.2% (active).
On to `COc1ccc(-c2cn3c(n2)CCC3)cc1`, for which the cytotoxicity is 14.1% (inactive).
With `CCOc1cccc(CN2CCN(c3cccc(C(F)(F)F)c3)CC2)c1O`, the cytotoxicity was -3.2% (inactive).
Consider `Cc1ccc(Oc2ccc(NC(=O)c3ccco3)cc2)cc1`, for which the cytotoxicity is 78.8% (active).
In the case of `Cc1cc(C)c2ccc(N)nc2c1O`, the cytotoxicity was 111% (active).
As for `C=CCn1c(SCC(=O)Nc2cccc(C(=O)OC)c2)nnc1C(C)NC(=O)c1cccs1` (stereo not drawn), the cytotoxicity was -5% (inactive).
As to `c1ccc(-n2nnnc2Oc2cccc3cccnc23)cc1`, the cytotoxicity is 19.3% (inactive).
Turning to `Clc1ccc(-n2ncc3c(NCc4ccco4)ncnc32)cc1`, the cytotoxicity is 17.4% (inactive).
In the case of `COc1cc(CCC(=O)OCC(=O)Nc2ncc(Cl)cc2Cl)cc(OC)c1OC`, the cytotoxicity was -7.2% (inactive).
Turning to `O=C(NC1CCCC1)c1sc(=S)n2c1[nH]c(=O)c1ccccc12`, the cytotoxicity was 79.4% (active).
For the molecule `Cc1cccc(NS(=O)(=O)c2cccs2)n1`, the cytotoxicity is -0.9% (inactive).
With `CCNc1ccc(C(=O)OCC)cc1NC(=O)c1cccc(N(C)C)c1`, the cytotoxicity was 54.6% (active).
Take `Cc1cccc(OCCCC(=O)Nc2ccc3c(c2)OCO3)c1`: the cytotoxicity was 34% (inactive).
As to `Cc1cc(Cl)ccc1OCC(=O)N1CC(C)CC(C)C1` (stereo not drawn), the cytotoxicity was -10.4% (inactive).
As to `c1csc(-c2ccc3ccccc3n2)c1`, the cytotoxicity is 9.1% (inactive).
Regarding `CCOc1cccc(C(=O)Nc2nnc(-c3ccco3)s2)c1`, the cytotoxicity is 2.3% (inactive).
Turning to `CCCc1ccc(OCC(=O)O)cc1`, the cytotoxicity is 3% (inactive).
For the molecule `O=C(CSc1nnc(-c2cnccn2)n1Cc1ccco1)c1ccccc1`, the cytotoxicity is -4.8% (inactive).
Consider `Cc1ccc(-c2cc(-c3ccc(Cl)cc3)c(C#N)c(N)n2)o1`, for which the cytotoxicity was 64.4% (active).
`O=C(Nc1ccc(N2CCOCC2)cc1)C1CCCN(S(=O)(=O)c2ccccc2)C1` (stereo not drawn): the cytotoxicity was 0.2% (inactive).
As for `COC(=O)c1cc(=O)n(Cc2ccc3c(c2)OCO3)c(=Nc2ccccc2)s1`, the figure is 34.9% (inactive).
Consider `Cn1c(OCc2cccnc2)nc2c1c(=O)n(Cc1ccc(Br)cc1)c(=O)n2C`, for which the cytotoxicity is 50.4% (active).
Turning to `COc1ccc(OC)c(Nc2nc(-c3sc(N)nc3C)cs2)c1`, the cytotoxicity was 34.5% (inactive).
In the case of `C=CCNc1nc(-c2sc(NC(C)=O)nc2C)cs1`, the cytotoxicity was 11.6% (inactive).
On to `CC(NC(=O)c1cc2c(=O)n(C)c3ccccc3c2n1C)c1ccc2c(c1)OCCO2` (stereo not drawn), for which the cytotoxicity was 38.8% (inactive).
Consider `Cc1nc2c3c(-c4ccccc4)c(-c4ccccc4)oc3ncn2n1`, for which the cytotoxicity was -9.4% (inactive).
With `COC(=O)c1ccc2c(=O)n(Cc3ccc4c(c3)OCO4)c(SCC(=O)N3CCCC3)nc2c1`, the cytotoxicity was 52.3% (active).
Regarding `COc1ccc(CNC(=O)c2cc(-c3ccccc3OC)on2)cc1`, the cytotoxicity is -1.1% (inactive).
For the molecule `COc1ccccc1-c1cc(C(=O)Nc2c(F)cc(F)cc2Br)no1`, the cytotoxicity is -10.6% (inactive).
